Laboratory results published in the supplement of paper PMC10849652.
Of roughly 7,900 targets only a part is listed; those with a hit were picked by preference. About 0.6% of all pairs of compound and target were hits.

compound: c1ccc([C@@H]2C[C@H]2NC2CCNCC2)cc1; test: log2 fold change, soluble protein after heating vs DMSO (PISA); higher = thermal stabilisation; K562 cells, 10 uM, 30 min; active = over 0.2 and 3.5 SD of the protein, either way, in both replicates (recomputed)
Method in brief: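 Quantification of soluble protein used TMTpro 16plex LC-MS/MS, with channel sums equalised. Samples were the supernatant after 21,000xg for 90 min of pooled aliquots from K562 cells (2×10^6 cells/mL) treated with 10 μM compound for 30 min, heated for 3 min over 48°C-58°C, and extracted in PBS with 0.5% NP-40 at 4°C. Values, from duplicates, describe thermal stability against control samples on a log2 fold-change scale.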

Chain of UniProt O00471 (O00471 whole entry, looked up): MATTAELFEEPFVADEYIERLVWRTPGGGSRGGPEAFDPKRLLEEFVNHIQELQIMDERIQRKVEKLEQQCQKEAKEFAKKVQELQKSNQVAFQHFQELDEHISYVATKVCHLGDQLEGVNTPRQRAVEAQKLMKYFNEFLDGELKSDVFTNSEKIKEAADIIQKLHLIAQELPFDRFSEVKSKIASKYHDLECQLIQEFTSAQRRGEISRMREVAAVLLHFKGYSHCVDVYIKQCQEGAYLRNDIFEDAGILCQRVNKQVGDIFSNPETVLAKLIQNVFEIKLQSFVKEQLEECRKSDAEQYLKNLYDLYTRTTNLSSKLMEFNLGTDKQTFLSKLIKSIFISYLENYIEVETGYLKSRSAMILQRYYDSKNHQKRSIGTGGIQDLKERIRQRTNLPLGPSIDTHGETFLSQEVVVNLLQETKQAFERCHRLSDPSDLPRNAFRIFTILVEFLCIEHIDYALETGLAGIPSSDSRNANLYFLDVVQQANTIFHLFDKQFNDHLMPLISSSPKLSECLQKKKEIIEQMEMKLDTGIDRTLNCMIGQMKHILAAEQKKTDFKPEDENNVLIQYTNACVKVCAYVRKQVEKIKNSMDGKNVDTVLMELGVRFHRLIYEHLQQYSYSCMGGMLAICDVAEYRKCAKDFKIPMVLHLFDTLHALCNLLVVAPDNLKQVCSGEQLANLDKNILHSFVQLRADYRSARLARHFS
Chain of UniProt Q9GZT9 (Q9GZT9 whole entry, looked up): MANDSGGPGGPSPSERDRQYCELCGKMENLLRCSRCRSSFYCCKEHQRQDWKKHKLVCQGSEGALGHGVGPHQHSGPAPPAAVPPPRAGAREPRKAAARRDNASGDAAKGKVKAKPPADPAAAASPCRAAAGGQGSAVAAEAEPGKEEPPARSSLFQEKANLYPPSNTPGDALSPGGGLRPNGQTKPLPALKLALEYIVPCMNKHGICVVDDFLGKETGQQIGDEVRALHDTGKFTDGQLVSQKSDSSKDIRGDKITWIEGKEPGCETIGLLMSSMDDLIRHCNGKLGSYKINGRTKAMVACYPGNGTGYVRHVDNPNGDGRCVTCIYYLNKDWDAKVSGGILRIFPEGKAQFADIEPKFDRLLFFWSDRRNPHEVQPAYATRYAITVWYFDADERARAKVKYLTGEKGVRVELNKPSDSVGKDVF
Chain of UniProt Q9NWS6 (Q9NWS6 whole entry, looked up): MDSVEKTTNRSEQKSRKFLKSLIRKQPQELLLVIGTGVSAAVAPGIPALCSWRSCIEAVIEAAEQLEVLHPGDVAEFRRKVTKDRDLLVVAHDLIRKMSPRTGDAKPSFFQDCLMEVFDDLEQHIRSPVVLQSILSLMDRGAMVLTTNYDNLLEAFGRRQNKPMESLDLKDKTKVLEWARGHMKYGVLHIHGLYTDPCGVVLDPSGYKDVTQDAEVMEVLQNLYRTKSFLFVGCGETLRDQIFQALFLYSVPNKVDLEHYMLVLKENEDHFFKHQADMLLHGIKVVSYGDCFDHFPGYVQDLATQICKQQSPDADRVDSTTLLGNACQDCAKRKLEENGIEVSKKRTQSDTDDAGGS
Chain of UniProt Q7Z7A3 (Q7Z7A3 whole entry, looked up): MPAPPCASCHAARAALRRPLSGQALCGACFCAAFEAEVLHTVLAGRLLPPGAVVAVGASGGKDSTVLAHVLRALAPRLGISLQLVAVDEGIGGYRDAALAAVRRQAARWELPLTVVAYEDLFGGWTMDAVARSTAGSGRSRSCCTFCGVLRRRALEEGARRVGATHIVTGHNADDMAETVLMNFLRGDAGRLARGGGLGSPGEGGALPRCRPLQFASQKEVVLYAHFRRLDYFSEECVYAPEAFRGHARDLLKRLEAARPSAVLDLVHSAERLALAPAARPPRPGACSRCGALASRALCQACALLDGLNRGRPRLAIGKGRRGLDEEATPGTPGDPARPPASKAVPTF
Chain of UniProt P39656 (P39656 whole entry, looked up): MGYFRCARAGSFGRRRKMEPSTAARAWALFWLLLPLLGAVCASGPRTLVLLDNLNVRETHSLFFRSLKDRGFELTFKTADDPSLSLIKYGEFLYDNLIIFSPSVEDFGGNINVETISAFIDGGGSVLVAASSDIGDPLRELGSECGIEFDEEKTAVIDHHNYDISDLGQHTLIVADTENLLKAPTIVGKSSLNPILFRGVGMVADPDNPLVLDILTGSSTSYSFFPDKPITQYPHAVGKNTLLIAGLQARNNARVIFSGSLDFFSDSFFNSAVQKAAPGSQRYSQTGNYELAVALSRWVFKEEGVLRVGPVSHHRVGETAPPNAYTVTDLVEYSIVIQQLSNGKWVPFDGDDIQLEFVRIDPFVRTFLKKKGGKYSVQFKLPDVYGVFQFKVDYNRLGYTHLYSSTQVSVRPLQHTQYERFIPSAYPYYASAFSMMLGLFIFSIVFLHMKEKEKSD
Chain of UniProt P68104 (P68104 whole entry, looked up): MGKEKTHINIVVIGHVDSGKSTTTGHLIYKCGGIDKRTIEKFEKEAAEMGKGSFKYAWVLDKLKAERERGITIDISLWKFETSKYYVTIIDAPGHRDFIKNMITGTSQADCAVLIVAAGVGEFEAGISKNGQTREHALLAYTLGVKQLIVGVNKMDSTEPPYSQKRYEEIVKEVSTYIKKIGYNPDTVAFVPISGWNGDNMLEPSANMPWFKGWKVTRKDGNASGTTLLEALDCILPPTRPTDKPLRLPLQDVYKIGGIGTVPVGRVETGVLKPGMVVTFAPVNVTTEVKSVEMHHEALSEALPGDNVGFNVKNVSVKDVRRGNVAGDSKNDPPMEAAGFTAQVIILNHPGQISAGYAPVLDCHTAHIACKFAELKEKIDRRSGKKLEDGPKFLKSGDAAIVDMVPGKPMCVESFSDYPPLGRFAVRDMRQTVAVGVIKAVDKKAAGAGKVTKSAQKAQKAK
Chain of UniProt Q96KC8 (Q96KC8 whole entry, looked up): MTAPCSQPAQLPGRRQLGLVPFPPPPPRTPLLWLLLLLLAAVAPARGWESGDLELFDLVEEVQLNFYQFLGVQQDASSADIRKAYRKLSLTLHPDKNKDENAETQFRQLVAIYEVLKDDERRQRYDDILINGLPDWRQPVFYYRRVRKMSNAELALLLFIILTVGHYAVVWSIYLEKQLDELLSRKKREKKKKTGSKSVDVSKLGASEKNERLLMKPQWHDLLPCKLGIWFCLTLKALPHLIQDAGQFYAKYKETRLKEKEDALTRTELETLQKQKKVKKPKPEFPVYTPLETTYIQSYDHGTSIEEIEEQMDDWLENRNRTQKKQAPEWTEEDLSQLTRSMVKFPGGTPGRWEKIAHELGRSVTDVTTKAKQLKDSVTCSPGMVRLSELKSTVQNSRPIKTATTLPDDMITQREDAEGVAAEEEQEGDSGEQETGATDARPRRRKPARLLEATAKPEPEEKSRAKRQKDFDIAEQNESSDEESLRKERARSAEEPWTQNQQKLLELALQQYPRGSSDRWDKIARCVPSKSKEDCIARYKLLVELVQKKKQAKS
Chain of UniProt Q96EV8 (Q96EV8 whole entry, looked up): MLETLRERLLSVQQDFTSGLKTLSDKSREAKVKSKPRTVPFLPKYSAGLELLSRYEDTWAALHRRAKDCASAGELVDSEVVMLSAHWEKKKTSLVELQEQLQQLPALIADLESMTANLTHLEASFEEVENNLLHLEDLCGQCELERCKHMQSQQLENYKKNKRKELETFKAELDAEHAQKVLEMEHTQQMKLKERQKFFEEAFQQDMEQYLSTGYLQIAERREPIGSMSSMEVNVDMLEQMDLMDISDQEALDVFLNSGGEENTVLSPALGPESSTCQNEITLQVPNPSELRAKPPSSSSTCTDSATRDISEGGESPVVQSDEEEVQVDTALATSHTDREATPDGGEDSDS
Chain of UniProt Q8N8J7 (Q8N8J7 whole entry, looked up): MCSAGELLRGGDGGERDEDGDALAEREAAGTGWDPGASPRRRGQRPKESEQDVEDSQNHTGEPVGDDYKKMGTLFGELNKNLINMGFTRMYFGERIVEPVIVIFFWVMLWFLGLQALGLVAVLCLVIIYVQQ
Chain of UniProt Q16254 (Q16254 whole entry, looked up): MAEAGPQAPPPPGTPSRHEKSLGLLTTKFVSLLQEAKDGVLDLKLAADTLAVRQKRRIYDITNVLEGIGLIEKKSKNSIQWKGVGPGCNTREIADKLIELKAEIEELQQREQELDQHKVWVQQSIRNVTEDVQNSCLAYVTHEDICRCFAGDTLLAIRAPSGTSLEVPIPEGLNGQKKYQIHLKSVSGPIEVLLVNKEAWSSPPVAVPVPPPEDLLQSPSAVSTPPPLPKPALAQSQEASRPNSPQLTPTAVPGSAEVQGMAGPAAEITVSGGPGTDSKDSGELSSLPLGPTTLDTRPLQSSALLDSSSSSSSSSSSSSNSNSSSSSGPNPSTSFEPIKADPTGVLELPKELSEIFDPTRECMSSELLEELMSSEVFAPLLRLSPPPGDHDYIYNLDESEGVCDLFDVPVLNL
Chain of UniProt Q13011 (Q13011 whole entry, looked up): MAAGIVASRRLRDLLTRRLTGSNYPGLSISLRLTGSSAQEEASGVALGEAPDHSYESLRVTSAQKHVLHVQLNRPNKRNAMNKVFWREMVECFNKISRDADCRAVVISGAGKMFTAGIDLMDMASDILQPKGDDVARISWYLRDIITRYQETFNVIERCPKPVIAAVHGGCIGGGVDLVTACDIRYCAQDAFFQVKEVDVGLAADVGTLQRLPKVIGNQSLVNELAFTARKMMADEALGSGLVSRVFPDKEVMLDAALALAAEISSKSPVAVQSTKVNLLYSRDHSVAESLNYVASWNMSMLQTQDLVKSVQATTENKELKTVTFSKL
Chain of UniProt Q9H2P9 (Q9H2P9 whole entry, looked up): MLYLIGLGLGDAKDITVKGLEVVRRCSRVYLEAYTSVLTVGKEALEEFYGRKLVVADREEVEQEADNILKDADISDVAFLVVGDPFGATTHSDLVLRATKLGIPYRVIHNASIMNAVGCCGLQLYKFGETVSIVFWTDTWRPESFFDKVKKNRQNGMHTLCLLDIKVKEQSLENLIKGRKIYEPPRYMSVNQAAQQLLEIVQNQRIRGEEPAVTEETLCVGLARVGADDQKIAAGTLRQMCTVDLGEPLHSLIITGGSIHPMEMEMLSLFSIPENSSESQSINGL

Target	log2 fold change
EEA1 (UniProt Q15075)	0.038 (inactive)
FAM118A (UniProt Q9NWS6)	0.003 (inactive)
FADS1, A0A0A0MR51	-0.038 (inactive)
DDX4 (UniProt Q9NQI0)	0.001 (inactive)
DUS3L (UniProt Q96G46)	0.007 (inactive)
DHRS7B (UniProt Q6IAN0)	-0.013 (inactive)
DNAJC1 (UniProt Q96KC8)	0.052 (inactive)
EGR1 (UniProt P18146)	0.07 (inactive)
FAM160B1 (UniProt Q5W0V3)	-0.041 (inactive)
EXOC5 (UniProt O00471)	-0.018 (inactive)
EEF1D isoform 2 (UniProt P29692)	-0.011 (inactive)
ELOVL5 isoform 2 (UniProt Q9NYP7)	0.033 (inactive)
DSN1 (UniProt Q9H410)	-0.054 (inactive)
DTNBP1 (UniProt Q96EV8)	0.013 (inactive)
ETNK1 (UniProt Q9HBU6)	0.022 (inactive)
CUTA isoform 2 (UniProt O60888)	0.015 (inactive)
ESYT1 isoform 2 (UniProt Q9BSJ8)	-0.046 (inactive)
DHPS (UniProt P49366)	0.081 (inactive)
FAM241A (UniProt Q8N8J7)	0.008 (inactive)
ECH1 (UniProt Q13011)	-0.046 (inactive)

Target	log2 fold change
DUS2 (UniProt Q9NX74)	-0.023 (inactive)
EIF4E2 (UniProt O60573)	0.055 (inactive)
DDOST (UniProt P39656)	0 (inactive)
EDC3 (UniProt Q96F86)	0.026 (inactive)
E2F4 (UniProt Q16254)	-0.001 (inactive)
EHD2 (UniProt Q9NZN4)	-0.049 (inactive)
EEF1A1 (UniProt P68104)	-0.471 (inactive)
DBR1 (UniProt Q9UK59)	0.057 (inactive)
CTSB (UniProt P07858)	-0.035 (inactive)
DPH5 isoform 5 (UniProt Q9H2P9)	0 (inactive)
CUX1 isoform 3 (UniProt P39880)	0.016 (inactive)
EGLN1 (UniProt Q9GZT9)	0.019 (inactive)
DEGS1 (UniProt O15121)	0.052 (inactive)
FAM177A1 isoform 2 (UniProt Q8N128)	0.028 (inactive)
CTU1 (UniProt Q7Z7A3)	-0.051 (inactive)
EDC4 (UniProt Q6P2E9)	0.024 (inactive)
DHX36 (UniProt Q9H2U1)	0.015 (inactive)
EOGT (UniProt Q5NDL2)	0.077 (inactive)
DNAJB1 (UniProt P25685)	-0.026 (inactive)
